About 8,800 targets were measured; listed, in parts, are those with a hit and a random draw of the rest. About 0.5% of all pairs of compound and target were hits. Unmarked numbers belong to inactive results.
Experiments:
Assay in all cases: log2 fold change, soluble protein after heating vs DMSO (PISA); higher = thermal stabilisation; K562 lysate, 10 uM; active = over 0.2 and 3.5 SD of the protein, either way, in both replicates (recomputed)
vemurafenib = compound: CCCS(=O)(=O)Nc1ccc(F)c(C(=O)c2c[nH]c3ncc(-c4ccc(Cl)cc4)cc23)c1F [vemurafenib]
In short: (§1)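 Pellets of K562 cells were dounce-homogenised in PBS pH 7.4 with 1 mM MgCl2, and the crude extract was held at 1 mg/mL protein for a 30 min treatment with 10 μM compound. Aliquots were heated for 3 min over 48°C-58°C and pooled before NP-40 was added to 0.5% at 4°C. The supernatant from 21,000xg for 90 min was quantified by TMTpro 16plex LC-MS/MS with channel sums equalised. Values are reported from duplicates as log-two fold change in thermal stability relative to solvent controls.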

[1] = compound: CCCS(=O)(=O)Nc1ccc(F)c(C(=O)c2c[nH]c3ncc(Cl)cc23)c1F
In short: as §1

barasertib = compound: CCN(CCCOc1ccc2c(Nc3cc(CC(=O)Nc4cccc(F)c4)[nH]n3)ncnc2c1)CCOP(=O)(O)O [barasertib]
In short: as §1

[2] = compound: CC[C@@H]1C(=O)N(C)c2cnc(Nc3ccc(C(=O)NC4CCN(C)CC4)cc3OC)nc2N1C1CCCC1
In short: as §1

volasertib = compound: CC[C@@H]1C(=O)N(C)c2cnc(Nc3ccc(C(=O)N[C@H]4CC[C@H](N5CCN(CC6CC6)CC5)CC4)cc3OC)nc2N1C(C)C [volasertib]
In short: as §1

[3] = compound: CCn1c(C(=O)N(C2CC2)C2CC2)cc2c3c(ncn3C)c(Nc3cc(C)n(C)n3)nc21
In short: as §1

[4] = compound: CCn1cc(-c2ccnc3[nH]c(-c4cccc(CN(C)C)c4)cc23)c(-c2ccc(NC(=O)N(C)C)cc2)n1
In short: as §1

[5] = compound: CN1CCC(CNc2ccc3ncc(-c4cccc(OC(F)(F)F)c4)n3n2)CC1
In short: as §1

saracatinib = compound: CN1CCN(CCOc2cc(OC3CCOCC3)c3c(Nc4c(Cl)ccc5c4OCO5)ncnc3c2)CC1 [saracatinib]
In short: as §1

sotrastaurin = compound: CN1CCN(c2nc(C3=C(c4c[nH]c5ccccc45)C(=O)NC3=O)c3ccccc3n2)CC1 [sotrastaurin]
In short: as §1

alvocidib = compound: CN1CC[C@H](c2c(O)cc(O)c3c(=O)cc(-c4ccccc4Cl)oc23)[C@H](O)C1 [alvocidib]
In short: as §1

Tubastatin A = compound: CN1CCc2c(c3ccccc3n2Cc2ccc(C(=O)NO)cc2)C1 [Tubastatin A]
In short: as §1

[6] = compound: CNC(=O)C1=CC=CC=C1NC2=NC(=NC=C2Cl)NC3=C(C=C(C=C3)N4CCOCC4)OC
In short: as §1

defactinib = compound: CNC(=O)c1ccc(Nc2ncc(C(F)(F)F)c(NCc3nccnc3N(C)S(C)(=O)=O)n2)cc1 [defactinib]
In short: as §1

[7] = compound: CNc1nc(-c2ccc3c(N)n[nH]c3c2)cc(N2C[C@@H](C(=O)NC3CCCCC3)CC[C@H]2C)n1
In short: as §1

encorafenib = compound: COC(=O)N[C@@H](C)CNc1nccc(-c2cn(C(C)C)nc2-c2cc(Cl)cc(NS(C)(=O)=O)c2F)n1 [encorafenib]
In short: as §1

[8] = compound: COC(=O)[C@H](CCSC)NC(=O)C1=C(C=C(C=C1)NC[C@H](CS)N)C2=CC=CC=C2
In short: as §1

alisertib = compound: COc1cc(Nc2ncc3c(n2)-c2ccc(Cl)cc2C(c2c(F)cccc2OC)=NC3)ccc1C(=O)O [alisertib]
In short: as §1

[9] = compound: COc1cc2nc(-c3cc(F)ccc3O)nc(N[C@@H]3CNC[C@H]3C(C)(C)O)c2cc1OC
In short: as §1

gefitinib = compound: COc1cc2ncnc(Nc3ccc(F)c(Cl)c3)c2cc1OCCCN1CCOCC1 [gefitinib]
In short: as §1

UniProt Q15287, sequence (Q15287 whole entry, looked up): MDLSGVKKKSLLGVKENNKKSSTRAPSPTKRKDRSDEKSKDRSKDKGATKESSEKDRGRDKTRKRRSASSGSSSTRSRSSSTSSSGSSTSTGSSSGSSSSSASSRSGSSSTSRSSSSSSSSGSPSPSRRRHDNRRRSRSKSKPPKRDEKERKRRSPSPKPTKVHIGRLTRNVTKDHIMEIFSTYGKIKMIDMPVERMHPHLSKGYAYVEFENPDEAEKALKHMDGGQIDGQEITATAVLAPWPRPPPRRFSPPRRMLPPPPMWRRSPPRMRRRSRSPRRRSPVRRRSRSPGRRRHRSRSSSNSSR
UniProt P78509, sequence (P78509 whole entry, looked up): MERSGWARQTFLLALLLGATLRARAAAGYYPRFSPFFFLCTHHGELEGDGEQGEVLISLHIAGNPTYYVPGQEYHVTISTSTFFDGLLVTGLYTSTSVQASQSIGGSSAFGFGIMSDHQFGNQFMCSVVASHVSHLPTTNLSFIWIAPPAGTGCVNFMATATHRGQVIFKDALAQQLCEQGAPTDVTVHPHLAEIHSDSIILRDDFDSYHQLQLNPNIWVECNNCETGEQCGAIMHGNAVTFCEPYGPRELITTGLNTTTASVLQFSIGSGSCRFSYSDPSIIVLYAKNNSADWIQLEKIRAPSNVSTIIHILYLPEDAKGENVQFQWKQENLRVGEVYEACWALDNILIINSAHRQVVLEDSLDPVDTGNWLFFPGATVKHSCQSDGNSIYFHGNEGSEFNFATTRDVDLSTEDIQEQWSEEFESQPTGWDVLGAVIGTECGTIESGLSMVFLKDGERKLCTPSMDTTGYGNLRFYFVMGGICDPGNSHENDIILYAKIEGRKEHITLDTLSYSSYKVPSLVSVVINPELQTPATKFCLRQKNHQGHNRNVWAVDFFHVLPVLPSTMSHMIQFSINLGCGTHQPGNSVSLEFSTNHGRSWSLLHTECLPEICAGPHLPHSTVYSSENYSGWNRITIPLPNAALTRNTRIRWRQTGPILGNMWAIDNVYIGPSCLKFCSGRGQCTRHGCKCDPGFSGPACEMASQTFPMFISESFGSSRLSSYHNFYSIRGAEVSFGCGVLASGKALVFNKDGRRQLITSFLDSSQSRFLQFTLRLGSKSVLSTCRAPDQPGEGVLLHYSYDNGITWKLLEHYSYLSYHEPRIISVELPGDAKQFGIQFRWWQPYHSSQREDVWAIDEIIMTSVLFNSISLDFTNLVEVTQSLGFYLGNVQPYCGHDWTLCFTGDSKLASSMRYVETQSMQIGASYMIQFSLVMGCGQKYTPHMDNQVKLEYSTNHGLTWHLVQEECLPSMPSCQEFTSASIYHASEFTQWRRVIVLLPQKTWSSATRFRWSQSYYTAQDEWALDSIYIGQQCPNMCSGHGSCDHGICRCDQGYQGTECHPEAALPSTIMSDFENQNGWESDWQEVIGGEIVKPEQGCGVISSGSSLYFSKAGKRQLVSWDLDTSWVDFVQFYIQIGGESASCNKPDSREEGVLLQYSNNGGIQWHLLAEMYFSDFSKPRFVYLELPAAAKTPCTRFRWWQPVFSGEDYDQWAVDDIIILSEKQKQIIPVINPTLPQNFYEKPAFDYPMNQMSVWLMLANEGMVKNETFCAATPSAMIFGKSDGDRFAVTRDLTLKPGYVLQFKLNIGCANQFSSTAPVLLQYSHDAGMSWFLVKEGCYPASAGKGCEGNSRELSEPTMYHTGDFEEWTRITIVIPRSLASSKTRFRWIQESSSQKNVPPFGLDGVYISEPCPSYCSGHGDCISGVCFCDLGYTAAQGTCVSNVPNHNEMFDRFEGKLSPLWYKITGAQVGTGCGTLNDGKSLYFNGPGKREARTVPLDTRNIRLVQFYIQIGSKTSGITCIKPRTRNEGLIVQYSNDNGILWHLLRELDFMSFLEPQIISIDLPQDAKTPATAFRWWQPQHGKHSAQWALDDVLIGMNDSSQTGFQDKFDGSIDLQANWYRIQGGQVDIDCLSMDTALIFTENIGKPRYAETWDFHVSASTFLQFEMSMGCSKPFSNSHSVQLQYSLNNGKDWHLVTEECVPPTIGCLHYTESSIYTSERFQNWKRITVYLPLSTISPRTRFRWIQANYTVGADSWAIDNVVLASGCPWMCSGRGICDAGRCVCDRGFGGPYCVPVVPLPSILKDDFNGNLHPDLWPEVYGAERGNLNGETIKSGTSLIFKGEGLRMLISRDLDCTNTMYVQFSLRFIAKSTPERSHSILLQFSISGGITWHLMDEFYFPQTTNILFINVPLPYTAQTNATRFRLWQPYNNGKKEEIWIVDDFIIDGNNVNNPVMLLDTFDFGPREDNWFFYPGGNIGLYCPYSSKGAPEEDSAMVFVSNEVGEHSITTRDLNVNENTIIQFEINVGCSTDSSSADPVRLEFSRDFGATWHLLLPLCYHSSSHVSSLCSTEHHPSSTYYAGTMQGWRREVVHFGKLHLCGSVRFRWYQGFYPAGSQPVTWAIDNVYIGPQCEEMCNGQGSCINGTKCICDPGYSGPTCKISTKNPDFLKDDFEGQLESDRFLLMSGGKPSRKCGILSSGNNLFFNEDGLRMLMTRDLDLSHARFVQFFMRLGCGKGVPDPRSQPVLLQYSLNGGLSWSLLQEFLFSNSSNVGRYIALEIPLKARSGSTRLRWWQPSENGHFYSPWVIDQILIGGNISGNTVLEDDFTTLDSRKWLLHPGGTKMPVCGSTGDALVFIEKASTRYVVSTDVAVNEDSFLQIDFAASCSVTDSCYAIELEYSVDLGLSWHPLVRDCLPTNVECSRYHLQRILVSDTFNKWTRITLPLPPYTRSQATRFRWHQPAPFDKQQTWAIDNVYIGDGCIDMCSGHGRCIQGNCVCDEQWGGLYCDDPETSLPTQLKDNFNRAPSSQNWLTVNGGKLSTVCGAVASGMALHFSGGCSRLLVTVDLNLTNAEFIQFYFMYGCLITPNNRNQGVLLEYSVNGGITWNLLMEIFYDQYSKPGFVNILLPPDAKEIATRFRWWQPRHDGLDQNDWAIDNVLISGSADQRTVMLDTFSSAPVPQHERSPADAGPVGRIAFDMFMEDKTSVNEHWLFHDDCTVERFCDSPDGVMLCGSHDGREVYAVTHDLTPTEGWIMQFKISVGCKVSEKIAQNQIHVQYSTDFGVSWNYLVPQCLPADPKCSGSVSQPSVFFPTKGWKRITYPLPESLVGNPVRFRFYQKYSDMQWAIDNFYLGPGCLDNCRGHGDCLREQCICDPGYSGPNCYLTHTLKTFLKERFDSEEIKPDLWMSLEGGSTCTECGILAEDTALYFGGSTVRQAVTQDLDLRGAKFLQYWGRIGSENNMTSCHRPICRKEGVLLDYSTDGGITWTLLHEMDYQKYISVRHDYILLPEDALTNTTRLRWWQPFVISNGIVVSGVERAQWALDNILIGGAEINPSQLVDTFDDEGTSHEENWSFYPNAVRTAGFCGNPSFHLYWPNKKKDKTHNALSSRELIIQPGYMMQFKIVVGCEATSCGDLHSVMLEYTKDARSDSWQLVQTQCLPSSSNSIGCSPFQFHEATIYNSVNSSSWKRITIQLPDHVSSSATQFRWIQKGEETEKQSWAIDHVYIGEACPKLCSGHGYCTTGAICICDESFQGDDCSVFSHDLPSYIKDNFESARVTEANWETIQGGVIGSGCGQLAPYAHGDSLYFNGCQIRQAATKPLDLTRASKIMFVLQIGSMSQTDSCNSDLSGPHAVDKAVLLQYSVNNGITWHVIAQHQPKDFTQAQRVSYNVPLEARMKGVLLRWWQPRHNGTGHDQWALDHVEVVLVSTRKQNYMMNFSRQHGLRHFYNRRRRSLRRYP
UniProt Q9BTD8, sequence (Q9BTD8 whole entry, looked up): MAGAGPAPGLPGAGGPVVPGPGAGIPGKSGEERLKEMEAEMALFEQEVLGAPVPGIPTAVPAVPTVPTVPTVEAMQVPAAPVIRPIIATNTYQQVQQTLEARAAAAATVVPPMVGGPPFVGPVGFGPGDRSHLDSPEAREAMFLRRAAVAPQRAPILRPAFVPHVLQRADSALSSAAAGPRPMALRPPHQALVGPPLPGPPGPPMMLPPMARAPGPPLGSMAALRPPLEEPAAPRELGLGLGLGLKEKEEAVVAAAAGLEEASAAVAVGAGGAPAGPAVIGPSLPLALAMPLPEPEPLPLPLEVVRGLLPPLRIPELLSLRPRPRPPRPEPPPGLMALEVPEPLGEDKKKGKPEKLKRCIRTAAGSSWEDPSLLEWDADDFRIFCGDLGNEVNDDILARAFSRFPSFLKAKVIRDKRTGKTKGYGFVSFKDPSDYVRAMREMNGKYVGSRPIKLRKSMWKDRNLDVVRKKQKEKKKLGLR
UniProt Q9Y3T6, sequence (Q9Y3T6 whole entry, looked up, one chain of several): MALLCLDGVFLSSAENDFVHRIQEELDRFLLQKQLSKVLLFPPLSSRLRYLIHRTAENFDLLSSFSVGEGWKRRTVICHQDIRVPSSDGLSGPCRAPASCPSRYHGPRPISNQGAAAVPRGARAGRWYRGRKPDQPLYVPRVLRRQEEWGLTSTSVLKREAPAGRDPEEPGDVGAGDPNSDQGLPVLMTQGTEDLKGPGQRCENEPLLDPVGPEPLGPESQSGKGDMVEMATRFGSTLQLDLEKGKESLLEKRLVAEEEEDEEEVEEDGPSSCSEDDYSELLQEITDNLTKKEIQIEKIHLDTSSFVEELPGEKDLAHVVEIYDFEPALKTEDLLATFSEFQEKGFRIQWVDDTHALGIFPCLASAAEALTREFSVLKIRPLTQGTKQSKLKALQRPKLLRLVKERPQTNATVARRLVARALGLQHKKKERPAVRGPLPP
UniProt Q96EE3, sequence (Q96EE3 whole entry, looked up): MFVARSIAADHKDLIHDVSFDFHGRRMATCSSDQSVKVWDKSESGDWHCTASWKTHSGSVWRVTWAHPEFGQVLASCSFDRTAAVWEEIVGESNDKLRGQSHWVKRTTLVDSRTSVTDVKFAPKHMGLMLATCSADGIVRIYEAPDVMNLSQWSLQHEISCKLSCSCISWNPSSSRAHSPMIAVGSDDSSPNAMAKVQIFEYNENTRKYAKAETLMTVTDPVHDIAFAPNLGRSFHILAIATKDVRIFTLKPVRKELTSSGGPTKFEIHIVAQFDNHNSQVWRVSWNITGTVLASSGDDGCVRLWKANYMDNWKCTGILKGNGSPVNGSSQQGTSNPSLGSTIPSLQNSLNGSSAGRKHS

Row | Target | log2 fold change (vemurafenib) | log2 fold change [1] | log2 fold change (barasertib) | log2 fold change [2] | log2 fold change (volasertib) | log2 fold change [3] | log2 fold change [4] | log2 fold change [5] | log2 fold change (saracatinib) | log2 fold change (sotrastaurin) | log2 fold change (alvocidib) | log2 fold change (Tubastatin A) | log2 fold change [6] | log2 fold change (defactinib) | log2 fold change [7] | log2 fold change (encorafenib) | log2 fold change [8] | log2 fold change (alisertib) | log2 fold change [9] | log2 fold change (gefitinib)
1 | RPL36AL (UniProt Q969Q0) | -0.039 | 0.012 | -0.009 | -0.04 | -0.013 | 0.076 | -0.076 | -0.004 | -0.091 | -0.032 | 0.055 | -0.056 | 0.023 | 0.026 | -0.243 (active) | 0.03 | -0.08 | -0.057 | -0.029 | -0.07
2 | RNPS1 (UniProt Q15287) | -0.03 | 0.001 | -0.008 | -0.175 | 0.043 | -0.022 | 0.02 | 0.077 | -0.04 | -0.003 | -0.043 | 0.102 | 0.02 | -0.009 | 0.029 | 0.069 | 0.01 | 0.02 | 0.01 | 0.006
3 | RARS (UniProt P54136) | -0.004 | -0.003 | 0.046 | -0.093 | -0.078 | 0.067 | 0.013 | -0.039 | 0.027 | 0.045 | 0.032 | -0.1 | -0.006 | 0.024 | -0.035 | -0.001 | 0.128 | 0.026 | -0.009 | -0.023
4 | RPN2 (UniProt P04844) | 0.009 | 0.008 | 0.019 | 0 | 0.003 | -0.003 | -0.084 | 0.033 | 0.008 | 0.008 | -0.024 | 0.001 | -0.024 | -0.006 | -0.01 | 0.041 | -0.031 | -0.008 | -0.03 | 0.011
5 | R3HCC1 (UniProt Q9Y3T6) | 0.07 | 0.036 | 0.009 | 0.044 | -0.015 | -0.022 | -0.066 | 0.082 | 0.029 | 0.021 | -0.019 | 0.023 | 0.048 | 0.055 | -0.018 | -0.004 | -0.04 | -0.002 | 0.003 | 0.008
6 | RAPGEF2, A0A2R8YGD3 | 0 | 0.013 | 0.144 | 0.093 | -0.015 | -0.029 | 0.325 | 0.05 | 0.01 | -0.003 | -0.241 | 0.236 (active) | 0.017 | 0.119 | 0.025 | 0.017 | 0.021 | 0.007 | -0.017 | -0.042
7 | RHOA (UniProt P61586) | 0.003 | -0.005 | -0.07 | 0.069 | 0.009 | 0.042 | 0.45 (active) | -0.06 | 0.009 | 0 | 0.093 | -0.078 | 0.087 | -0.029 | -0.003 | -0.042 | -0.046 | 0.072 | 0.029 | 0.078
8 | RBM8A (UniProt Q9Y5S9) | -0.086 | -0.045 | 0.027 | -0.091 | -0.016 | 0.047 | 0.35 | -0.198 | -0.043 | 0.047 | 0.086 | 0.024 | -0.024 | 0.017 | -0.256 | 0.002 | -0.069 | 0 | -0.062 | -0.024
9 | RIC1 (UniProt Q4ADV7) | -0.055 | 0.021 | -0.013 | 0.029 | 0.009 | 0.017 | -0.29 | 0.004 | -0.012 | -0.008 | 0.014 | -0.051 | 0.029 | -0.12 | 0.02 | 0.037 | -0.13 | 0.017 | -0.073 | 0.024
10 | RELN (UniProt P78509) | 0.043 | -0.098 | 0.004 | 0.024 | -0.019 | 0.021 | -0.024 | 0.152 | 0.035 | 0.02 | 0.026 | -0.051 | -0.025 | 0.055 | -0.016 | -0.009 | -0.092 | -0.014 | 0.141 | 0.089
11 | RBM42 (UniProt Q9BTD8) | -0.029 | 0.027 | -0.037 | 0.076 | -0.014 | -0.006 | 0.004 | -0.002 | 0.039 | -0.009 | -0.036 | -0.022 | 0.08 | 0.058 | 0.077 | 0.098 | -0.28 (active) | 0.043 | -0.062 | -0.066
12 | RAI14 isoform 2 (UniProt Q9P0K7) | 0.001 | 0.066 | 0.061 | -0.019 | 0.005 | 0 | 0.045 | -0.011 | 0.031 | 0.026 | 0.019 | -0.08 | 0.003 | 0.031 | 0.077 | 0.012 | 0.083 | -0.018 | 0 | 0.029
13 | RNF123 (UniProt Q5XPI4) | 0.034 | 0.003 | 0.019 | -0.009 | -0.048 | 0.035 | -0.045 | 0.004 | -0.006 | 0.03 | 0.011 | -0.047 | -0.002 | -0.027 | 0.017 | 0.044 | -0.062 | -0.004 | 0.017 | 0.011
14 | RSU1 (UniProt Q15404) | -0.006 | 0.005 | -0.067 | 0.026 | 0.022 | 0.004 | 0.405 (active) | -0.143 | -0.032 | -0.019 | 0.12 | 0.057 | -0.021 | -0.042 | -0.008 | -0.035 | -0.035 | -0.005 | 0.015 | 0.023
15 | SEH1L isoform 1 (UniProt Q96EE3) | -0.029 | -0.001 | 0.004 | 0.069 | 0.216 (active) | -0.015 | -0.022 | 0.021 | -0.005 | -0.01 | -0.042 | 0 | 0 | -0.028 | -0.014 | -0.007 | -0.077 | 0.001 | 0.01 | -0.004

Source: the supplement of paper PMC10849652
